Test results from PubChem BioAssay (Tox21).
Several values for one entry are separate records, joined by “and”; a condition that tells them apart may be missing. Identical values can stand only once. Records with an inconclusive call do not appear. A call without a number means that no potency is given here. Where a structure was tested more than once in an assay, its records may differ in their call. Activity calls are given as the source filed them. Unless noted, calls follow the shape of the dose curve; as a rule, active = well fitted curve in the direction sought with a large enough effect in the repeat runs; inconclusive = weak or mixed curves; inactive = no such curve, though single readings can be large; an effect the other way counts as inactive or inconclusive.

Legend:
[1] = molecular target: Retinoic acid receptor RXR-alpha (Homo sapiens) (UniProt P19793); experiment: qHTS assay to identify small molecule agonists of the RXR signaling pathway (AID 1159527; calls by dose curve; also: nearly all actives have a fitted effect of over 35% in size; also: potency is read from the fitted curve at half-maximal effect)
Outline: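 Read-out: beta-lactamase FRET ratio (405 nm excitation, 460 and 530 nm emission) after 2 hr substrate loading at room temperature. Cells were RXR-alpha-UAS-bla HEK 293T treated with compounds for 16 hr in 2% charcoal-stripped FBS medium.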

[2] = qHTS assay to identify small molecule agonists of the RXR signaling pathway - cell viability counter screen (AID 1159529); also: nearly all actives have a fitted effect of over 50% in size; also: potency is read from the fitted curve at half-maximal effect
Outline: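 HEK 293T RXRa-bla cells, 2% CS-FBS; 5 h settle; cpd 16 h 37 C, 5% CO2; CellTiter-Glo 30 min RT, luminescence. Tetraoctyl ammonium bromide as positive control.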

[3] = qHTS assay to identify small molecule antagonists of the retinoid acid receptor (RAR) signaling pathway - cell viability counter screen (AID 1159551); also: nearly all actives have a fitted effect of over 35% in size; also: potency is read from the fitted curve at half-maximal effect
Outline: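 Measured by luminescent ATP detection, viability reflects C3RL4 cells treated 6 h at 37 C with test chemicals in the presence of 1 uM (final) retinol.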

[4] = qHTS assay to identify small molecule antagonists of the estrogen related receptor (ERR) signaling pathway from Tox21 library - cell viability counter screen (AID 1224834); also: nearly all actives have a fitted effect of over 30% in size; also: potency is read from the fitted curve at half-maximal effect
Outline: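 Seeded ERR cells were rested 6 h at 37 C/5% CO2 before compounds, positive and negative controls or DMSO were added. Incubation continued for 17.5 h, and viability was then quantified by CellTiter-Fluor fluorescence.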

[5] = molecular target: Luciferin 4-monooxygenase (Photinus pyralis) (UniProt P08659); experiment: qHTS assay to identify small molecule inhibitors of firefly luciferase (AID 1224835); also: nearly all actives have a fitted effect of over 25% in size; also: potency is read from the fitted curve at half-maximal effect
Outline: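 Biochemical qHTS: compounds run as interplate titrations against purified firefly enzyme, with D-luciferin and ATP each at its KM concentration. Light output recorded by CCD imaging.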

[6] = qHTS assay to identify small molecule agonists of the constitutive androstane receptor (CAR) signaling pathway - cell viability counter screen (AID 1224836); also: nearly all actives have a fitted effect of over 45% in size; also: potency is read from the fitted curve at half-maximal effect
Outline: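 HepG2-CYP2B6-hCAR, 2500 cells/well, 4 h pre-incubation; cpd 15 conc + PK11195 0.75 uM final; 23 h, 37 C/5% CO2; CellTiter-Fluor, fluorescence.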

[7] = qHTS assay to identify small molecule antagonists of the constitutive androstane receptor (CAR) signaling pathway - cell viability counter screen (AID 1224837); also: nearly all actives have a fitted effect of over 45% in size; also: potency is read from the fitted curve at half-maximal effect
Outline: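 To flag cytotoxic false antagonists, HepG2 hCAR/CYP2B6-2.2kb cells were treated 23 hr with 15-concentration compound series and 50 nM CITCO at 37 C/5% CO2; CellTiter-Fluor fluorescence was the measured end point.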

[8] = molecular target: Nuclear receptor subfamily 1 group I member 3 (Homo sapiens) (UniProt Q14994); experiment: qHTS assay to identify small molecule antagonists of the constitutive androstane receptor (CAR) signaling pathway (AID 1224838);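 also: HepG2 cells stably expressing hCAR with CYP2B6 luciferase reporter stimulated by CITCO; nearly all actives have a fitted effect of over 40% in size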; also: potency is read from the fitted curve at half-maximal effect
Outline: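 Human hepatoma HepG2 cells expressing hCAR and a CYP2B6 promoter (2.2 kb) luciferase construct; compound titration (15 points) with 50 nM CITCO final, 24 h at 37 C/5% CO2; luminescence via ONE-Glo after 30 min at room temperature.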

[9] = qHTS assay to identify small molecule antagonists of the estrogen related receptor signaling pathway with the pleiotropic PPARgamma coactivator (PGC) from Tox21 10K library - cell viability counter screen (AID 1224840; active = well fitted cell-killing curve with a large enough effect in the repeat runs, not every such curve was filed as active; also: nearly all actives have a fitted effect of over 40% in size; also: potency is read from the fitted curve at half-maximal effect)
Outline: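 Seeded PGC/ERR cells (2,000/well, 6 h, 37 C/5% CO2) get compound by pin tool; 17.5 h incubation at 37 C; CellTiter-Fluor added, 30 min, fluorescence measured.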

[10] = molecular target: Thyrotropin receptor (Homo sapiens) (UniProt P16473); experiment: qHTS assay to identify small molecule agonists of the thyroid stimulating hormone receptor (TSHR) signaling pathway (AID 1224843; calls by dose curve; also: nearly all actives have a fitted effect of over 45% in size)
Outline: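 Agonist-mode screen: TSHR HEK293 cells received test chemicals for half an hour at room temperature, then HTRF cAMP detection reagents for one hour prior to fluorescence measurement. Each chemical ran as a 15-concentration series, triplicated.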

[11] = qHTS assay to identify small molecule agonists of the estrogen related receptor signaling pathway with the pleiotropic PPARgamma coactivator (PGC) from Tox21 10K library (AID 1224842); also: nearly all actives have a fitted effect of over 15% in size
Outline: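 PGC/ERR reporter cell line, 2,000 cells per well, incubated 6 h at 37 C before 23 nL compound in DMSO was added. After 18 h at 37 C, One-Glo luminescence read following 30 min at room temperature.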

[12] = qHTS assay to identify small molecule antagonists of the retinoic acid receptor (RAR) signaling pathway (AID 1159552; also: nearly all actives have a fitted effect of over 50% in size)
Outline: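 Cells of the C3RL4 line were seeded, incubated overnight, then dosed with compounds in DMSO followed immediately by retinol (1 uM final). Six hours later luciferase detection reagent went in; signal was measured after 30 min at RT.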

[13] = qHTS assay to identify small molecule agonists of the retinoic acid receptor (RAR) signaling pathway (AID 1159553)
Outline: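 6 hr compound exposure (DMSO vehicle) of overnight-plated C3RL4 RARE-luc cells at 37 C; luminescence quantified after 30 min RT with luciferase reagent.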

[14] = molecular target: Nuclear receptor subfamily 1 group I member 3 (Homo sapiens) (UniProt Q14994); experiment: qHTS assay to identify small molecule agonists of the constitutive androstane receptor (CAR) signaling pathway (AID 1224839);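 also: HepG2 cells stably carrying human CAR and a CYP2B6 luciferase reporter; series mostly up to about 92 µM; nearly all actives have a fitted effect of over 15% in size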
Outline: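 HepG2-CYP2B6-hCAR cells, 2500/well, 4 h pre-incubation; compounds 15 conc.; PK11195 0.75 uM final; 24 h, 37 C/5% CO2; ONE-Glo luciferase read.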

[15] = qHTS assay to identify small molecule antagonists of the estrogen related receptor (ERR) signaling pathway - cell viability counter screen (AID 1224818); also: series mostly up to about 46 µM
Outline: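 Compounds dissolved in DMSO were applied to ERR cells seeded at 2,000 per well 6 h earlier. Cell viability followed 17.5 h later via 30-min CellTiter-Fluor fluorescence.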

[16] = qHTS assay to identify small molecule antagonists of the estrogen related receptor (ERR) signaling pathway (AID 1224819;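 also: luminescence from an ERR-driven luciferase reporter measured with One-Glo reagent; series mostly up to about 46 µM; nearly all actives have a fitted effect of over 50% in size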)
Outline: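 Compounds dissolved in DMSO were pin-transferred onto ERR cells that had been plated 6 h earlier, and cells were then incubated 18 h at 37 C; signal was luciferase luminescence via One-Glo.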

[17] = qHTS assay to identify small molecule agonists of the estrogen related receptor (ERR) signaling pathway (AID 1224820)
Outline: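 An ERR cell line provided by NTP was seeded at 2,000 cells per well and allowed to settle for 6 h before compounds in DMSO were added. After 18 h at 37 C, luciferase activity was measured by One-Glo luminescence.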

[18] = system: estrogen-related receptor alpha (ERRalpha) with PGC-1alpha coactivator, human; experiment: qHTS assay to identify small molecule antagonists of the estrogen related receptor signaling pathway with the pleiotropic PPARgamma coactivator (PGC) (AID 1224821; calls by dose curve;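 also: series mostly up to about 46 µM; lower luminescence signal means antagonism of PGC/ERR signalling; nearly all actives have a fitted effect of over 50% in size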)
Outline: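 A PGC/ERR cell line supplied by NTP is seeded, allowed 6 h at 37 C, and treated with test compounds in DMSO for 18 h. Signal is then measured as luciferase luminescence using One-Glo.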

[19] = qHTS assay to identify small molecule antagonists of the estrogen related receptor signaling pathway with the pleiotropic PPARgamma coactivator (PGC) cell viability counter screen (AID 1224822; also: series mostly up to about 46 µM)
Outline: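 Counter screen for cell viability: PGC/ERR cells, 6 h pre-incubation after plating, 17.5 h compound exposure at 37 C, fluorescence from CellTiter-Fluor after 30 min.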

[20] = qHTS assay to identify small molecule agonists of the estrogen related receptor signaling pathway with the pleiotropic PPARgamma coactivator (PGC) (AID 1224823)
Outline: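 Compounds dissolved in DMSO are added by pin tool to PGC/ERR cells that have settled for 6 h, and incubation continues 18 h at 37 C. Reporter output is measured as One-Glo luminescence.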

Sequence of Thyrotropin receptor (Homo sapiens) (P16473 whole entry, looked up): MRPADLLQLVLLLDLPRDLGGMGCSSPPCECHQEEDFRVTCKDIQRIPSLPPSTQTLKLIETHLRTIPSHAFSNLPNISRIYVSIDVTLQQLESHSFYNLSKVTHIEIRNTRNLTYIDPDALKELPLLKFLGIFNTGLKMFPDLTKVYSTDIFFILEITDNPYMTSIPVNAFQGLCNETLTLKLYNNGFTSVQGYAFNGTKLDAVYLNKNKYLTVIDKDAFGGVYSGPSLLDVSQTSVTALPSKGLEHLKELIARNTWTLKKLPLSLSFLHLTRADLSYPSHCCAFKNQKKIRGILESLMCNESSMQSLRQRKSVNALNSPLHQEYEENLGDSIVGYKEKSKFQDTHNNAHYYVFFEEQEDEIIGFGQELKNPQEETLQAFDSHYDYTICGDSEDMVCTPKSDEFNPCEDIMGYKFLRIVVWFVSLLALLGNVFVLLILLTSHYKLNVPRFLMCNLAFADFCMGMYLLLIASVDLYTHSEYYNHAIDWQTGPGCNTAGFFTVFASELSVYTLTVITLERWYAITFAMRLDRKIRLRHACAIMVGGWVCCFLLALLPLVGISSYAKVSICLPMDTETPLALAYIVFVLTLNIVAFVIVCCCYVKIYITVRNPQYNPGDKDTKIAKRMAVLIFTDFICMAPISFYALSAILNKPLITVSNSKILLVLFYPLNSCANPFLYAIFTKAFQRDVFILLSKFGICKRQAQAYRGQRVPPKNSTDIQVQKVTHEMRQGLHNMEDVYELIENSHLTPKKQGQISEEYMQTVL
Sequence of Luciferin 4-monooxygenase (Photinus pyralis) (P08659 whole entry, looked up): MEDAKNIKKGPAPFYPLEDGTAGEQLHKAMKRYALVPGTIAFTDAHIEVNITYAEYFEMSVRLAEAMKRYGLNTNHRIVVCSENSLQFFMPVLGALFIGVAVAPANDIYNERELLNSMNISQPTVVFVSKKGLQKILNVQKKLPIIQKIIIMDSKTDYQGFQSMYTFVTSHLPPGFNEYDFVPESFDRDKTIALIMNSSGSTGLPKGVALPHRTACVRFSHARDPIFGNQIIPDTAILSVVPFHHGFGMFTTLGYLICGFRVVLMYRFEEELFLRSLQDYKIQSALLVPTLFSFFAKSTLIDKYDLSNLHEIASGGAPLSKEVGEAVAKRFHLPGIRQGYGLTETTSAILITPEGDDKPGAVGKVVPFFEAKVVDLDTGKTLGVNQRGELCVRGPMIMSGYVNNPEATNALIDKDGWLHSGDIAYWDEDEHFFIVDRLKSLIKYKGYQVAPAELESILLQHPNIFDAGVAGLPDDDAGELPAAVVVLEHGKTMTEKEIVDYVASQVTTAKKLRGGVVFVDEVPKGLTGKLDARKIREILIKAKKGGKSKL
Sequence of Retinoic acid receptor RXR-alpha (Homo sapiens) (P19793 whole entry, looked up): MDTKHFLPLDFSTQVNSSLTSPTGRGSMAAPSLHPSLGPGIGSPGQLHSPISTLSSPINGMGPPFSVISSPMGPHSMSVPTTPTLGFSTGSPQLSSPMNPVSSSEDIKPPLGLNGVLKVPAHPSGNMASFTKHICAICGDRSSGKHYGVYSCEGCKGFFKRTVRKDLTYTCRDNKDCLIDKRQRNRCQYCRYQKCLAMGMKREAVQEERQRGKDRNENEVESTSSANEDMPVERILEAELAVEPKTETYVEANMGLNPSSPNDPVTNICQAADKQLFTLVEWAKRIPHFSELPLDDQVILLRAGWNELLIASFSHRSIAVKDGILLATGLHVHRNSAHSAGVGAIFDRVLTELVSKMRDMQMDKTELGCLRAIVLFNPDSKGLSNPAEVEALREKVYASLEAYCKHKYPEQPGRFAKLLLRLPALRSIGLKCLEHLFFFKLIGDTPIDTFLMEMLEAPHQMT
Sequence of Nuclear receptor subfamily 1 group I member 3 (Homo sapiens) (Q14994 whole entry, looked up): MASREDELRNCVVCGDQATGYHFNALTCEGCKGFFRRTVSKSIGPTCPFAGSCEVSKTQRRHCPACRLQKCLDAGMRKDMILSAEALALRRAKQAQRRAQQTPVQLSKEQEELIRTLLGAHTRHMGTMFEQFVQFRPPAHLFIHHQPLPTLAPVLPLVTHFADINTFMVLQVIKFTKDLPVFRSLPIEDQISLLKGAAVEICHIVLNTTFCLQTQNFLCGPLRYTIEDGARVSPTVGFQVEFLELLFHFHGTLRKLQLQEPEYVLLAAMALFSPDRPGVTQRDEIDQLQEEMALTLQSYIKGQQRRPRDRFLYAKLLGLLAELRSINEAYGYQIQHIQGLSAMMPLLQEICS

SMILES	Potency [1]	Potency [2]	Potency [3]	Potency [4]	Potency [5]	Potency [6]	Potency [7]	Potency [8]	Potency [9]	Potency [10]	Potency [11]	Potency [12]	Potency [13]	Potency [14]	outcome [15]	Potency [16]	outcome [17]	outcome [18]	Potency [19]	outcome [20]
Cc1cc(=O)oc2cc(O)ccc12	43.6 µM (active)	inactive	inactive	inactive	inactive	inactive	inactive	inactive	inactive	inactive	–	–	–	–	–	–	–	–	–	–
O=C1O[C@H]([C@@H](O)CO)C(O)=C1O	inactive and 12.3 µM (active)	inactive	inactive	inactive	inactive	inactive	inactive	inactive	inactive	inactive	–	–	–	–	–	–	–	–	–	–
Cc1ncc([N+](=O)[O-])n1C	inactive	inactive	inactive	inactive	inactive	inactive	inactive	inactive	inactive	inactive	inactive	–	–	–	–	–	–	–	–	–
CCCCC1(COC(=O)CCC(=O)O)C(=O)N(c2ccccc2)N(c2ccccc2)C1=O	inactive	inactive	inactive	inactive	inactive	inactive	inactive	–	inactive	inactive	inactive	inactive	inactive	–	–	–	–	–	–	–
Nc1c(N=Nc2ccc(-c3ccc(N=Nc4cc(S(=O)(=O)O)c5ccccc5c4N)cc3)cc2)cc(S(=O)(=O)O)c2ccccc12	inactive	inactive	17.2 µM (active)	21.7 µM (active)	39.9 µM (active)	27.3 µM (active)	24.3 µM (active)	27.3 µM (active)	21.7 µM (active)	–	inactive	inactive	–	–	–	–	–	–	–	–
CCCc1cc(=O)[nH]c(=S)[nH]1	inactive	inactive	inactive	inactive	inactive	inactive	inactive	inactive	inactive	inactive	–	inactive	–	–	–	–	–	–	–	–
CC(=O)CCC(=O)O	inactive	inactive	inactive	inactive	inactive	inactive	inactive	inactive	inactive	inactive	–	–	–	inactive	–	–	–	–	–	–
C/C=C/C=C/C(=O)O	inactive and 49 µM (active)	inactive	inactive	inactive	–	inactive	inactive	inactive	inactive	inactive	–	–	–	inactive	–	–	–	–	–	–
CN(C)CCOC(C)(c1ccccc1)c1ccccn1 (centres undefined)	inactive	inactive	inactive	inactive	inactive	inactive	inactive	inactive	inactive	inactive	inactive	inactive	–	–	inactive	inactive	inactive	inactive	inactive	inactive
Cc1c(C(=O)O)c(O)cc2c1C(=O)c1c(O)c([C@@H]3O[C@H](CO)[C@@H](O)[C@H](O)[C@H]3O)c(O)c(O)c1C2=O	inactive	inactive	33.5 µM (active) and 48.6 µM (active)	33.5 µM (active) and 27.3 µM (active)	34.7 µM (active) and 35.6 µM (active) and 17.4 µM (active)	–	–	–	inactive	–	–	inactive	inactive	–	–	–	–	–	–	–
CCCCCCc1ccc(O)cc1O	inactive	49.1 µM (active) and 54.9 µM (active)	inactive	61.3 µM (active)	inactive	inactive	inactive	inactive	inactive	inactive	inactive	inactive	–	inactive	–	–	–	–	–	–
CS(=O)(=O)OCCCCOS(C)(=O)=O	inactive and 17.4 µM (active)	inactive	inactive	inactive	inactive	inactive	inactive	–	inactive	inactive	inactive	inactive	–	–	–	–	–	–	–	–
Nc1ccc(O)c([N+](=O)[O-])c1	7.76 µM (active)	inactive	inactive	21.7 µM (active)	79.6 µM (active)	–	–	12.2 µM (active)	–	–	–	inactive	–	–	–	inactive	–	inactive	inactive	inactive
CN(N=O)C(=O)N[C@@H]1[C@@H](O)[C@H](O)[C@@H](CO)O[C@@H]1O	–	inactive	inactive	inactive	inactive	inactive	inactive	inactive	inactive	inactive	–	inactive	inactive	–	–	–	–	–	–	–
CC1(C)O[C@@H]2C[C@H]3[C@@H]4CCC5=CC(=O)C=C[C@]5(C)[C@@]4(F)[C@@H](O)C[C@]3(C)[C@]2(C(=O)CO)O1	inactive	inactive	inactive	inactive	inactive	inactive	inactive	–	inactive	–	inactive	inactive	–	–	–	–	–	–	–	–
NC(CO)(CO)CO	inactive	inactive	inactive	inactive	inactive	inactive	inactive	inactive	inactive	inactive	–	inactive	–	–	–	–	–	–	–	–
CCCCCCCC(=O)OCC(COC(=O)CCCCCCC)OC(=O)CCCCCCC	inactive	inactive	inactive	inactive	inactive	inactive	inactive	–	inactive	inactive	–	inactive	–	–	–	–	–	–	–	–
